ALOX15B inhib: inhibitors of human 15-lipoxygenase 2 (ALOX15B) | O15296 | purified 15hLO-2, xylenol orange hydroperoxide absorbance | Potency, µM (doses to about 57.1 µM), actives largely listed as inhibitors | hit rate 0.56% among 110,000; note: nearly all actives have a fitted effect of over 60% in size
Target sequence (O15296 whole entry, looked up): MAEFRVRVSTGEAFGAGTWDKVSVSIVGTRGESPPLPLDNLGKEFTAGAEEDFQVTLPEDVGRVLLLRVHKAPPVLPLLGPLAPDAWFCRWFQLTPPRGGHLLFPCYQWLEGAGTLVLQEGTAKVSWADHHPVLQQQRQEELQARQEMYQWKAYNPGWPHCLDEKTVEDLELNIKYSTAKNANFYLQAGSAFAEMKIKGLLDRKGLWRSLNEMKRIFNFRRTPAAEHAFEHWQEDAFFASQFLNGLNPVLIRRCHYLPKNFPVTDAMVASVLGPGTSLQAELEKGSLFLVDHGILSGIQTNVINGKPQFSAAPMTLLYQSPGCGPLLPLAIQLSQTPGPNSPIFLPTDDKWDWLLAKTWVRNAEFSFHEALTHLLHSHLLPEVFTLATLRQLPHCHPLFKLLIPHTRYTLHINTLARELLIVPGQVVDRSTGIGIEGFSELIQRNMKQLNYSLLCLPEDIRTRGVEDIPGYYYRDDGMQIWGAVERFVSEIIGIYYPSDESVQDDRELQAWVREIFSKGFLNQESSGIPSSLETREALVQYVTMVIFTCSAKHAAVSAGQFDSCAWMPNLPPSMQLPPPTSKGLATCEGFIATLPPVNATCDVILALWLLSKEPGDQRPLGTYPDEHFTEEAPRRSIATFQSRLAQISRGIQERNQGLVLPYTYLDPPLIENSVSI
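Enzyme 50 nM, AA 45 uM, 25 mM Hepes pH 7.5 + 0.01% Triton X-100; cpd preinc 15 min RT, rxn 90 min RT; stop/detect with 200 uM XO + 300 uM Fe(II) in 50 mM H2SO4, 30 min; A573/A405.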
ALOX12 inhib: blocks human 12-lipoxygenase activity. purified 12-hLO, xylenol orange hydroperoxide absorbance. Potency, µM (top dose mostly 57.1 µM), most hits filed as inhibitors. hit rate 0.12% among 150,000; note: nearly all actives have a fitted effect of over 55% in size
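Lipoxygenase turnover measured by absorbance at 573 and 405 nm after Fe-XO development. Human 12hLO 150 nM, arachidonate 40 uM, pH 7.0 Hepes buffer with detergent; 15 min compound preincubation, 30 min reaction.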
A number is an active result; [ ] = dose if it differs, or a comment. Shown is part of a subset that was picked to be rich in hits. Calls come from the whole dose curve; as a rule, active = well fitted curve in the direction sought with a large enough effect; inconclusive = small, poorly fitted or top-dose-only effect, or another doubt; inactive = no such curve, though single readings can be large; an effect the other way counts as inactive or inconclusive.

For Nc1nc(Cl)nc2c1ncn2[C@@H]1O[C@@H](COP(=O)(O)OP(=O)(O)OP(=O)(O)O)[C@@H](O)[C@H]1O the results were ALOX15B inhib inactive and ALOX12 inhib inactive.
O=c1c2c([N+](=O)[O-])cc([N+](=O)[O-])cc2sn1-c1ccc(Br)cc1 was read as ALOX12 inhib 3.2µM.
`O=C(O)CC[C@@H](C(=O)O)N1C(=O)[C@@H]2[C@@H]3CC[C@H](C3)[C@@H]2C1=O` gave ALOX15B inhib inactive[11.4 µM] and ALOX12 inhib inactive[11.4 µM].
CC(C)n1c(=S)[nH]c2c1c(=O)[nH]c(=O)n2C was read as ALOX15B inhib 13µM and ALOX12 inhib inconclusive.
C=CC1=C2C=C(C3CC3)N(C3CCCC3)C=C2C(=O)C(C)(OC(=O)c2ccco2)C1=O (stereo not given) was read as ALOX12 inhib inactive[11.4 µM].
CC(C)N(CCC(=O)c1ccc2ccccc2c1)Cc1ccccc1 was read as ALOX15B inhib 13µM and ALOX12 inhib inconclusive.
For Oc1ccc(Nc2nc(-c3ccc4ccccc4c3)cs2)cc1 the results were ALOX15B inhib inactive and ALOX12 inhib inactive.
`S=C(NCc1ccco1)Nc1ccc(Cl)c(Cl)c1` gave ALOX15B inhib inconclusive and ALOX12 inhib 18µM.
O=C(NC(=S)Nc1ccc(S(=O)(=O)N2CCCCC2)cc1)c1cccs1 was read as ALOX12 inhib inactive.
CCNc1ncc2ncc(=O)n(Cc3ccc(F)cc3)c2n1 was read as ALOX15B inhib inactive.
`CCCCc1nc2c(c3c1C[C@H](C)OC3)CN(C(=O)NCCc1c[nH]c3ccccc13)CC2` gave ALOX12 inhib inactive[11.4 µM].
`CCCCC[C@H](CC(=O)NO)C(=O)N[C@@H](C(=O)N1CCC[C@H]1CO)C(C)C` gave ALOX15B inhib inactive and ALOX12 inhib inactive.
`COc1cc(NC(=S)NCCC(c2ccccc2)c2ccccc2)cc(OC)c1` gave ALOX12 inhib 22µM.
CN(C)CCCCNC(=O)c1ccc(-n2c(=O)c(=O)[nH]c3ccccc32)cc1 was read as ALOX12 inhib inactive.
O=C1C(=O)N(Cc2cccc([N+](=O)[O-])c2)c2ccccc21 was read as ALOX12 inhib inactive.
For N#CC[N+]1(Cc2ccccn2)CCCC1 the results were ALOX15B inhib inactive[11.4 µM] and ALOX12 inhib inactive[11.4 µM].
Screening S=C(Nc1ccccc1)Nc1ccc(OCc2ccc(Cl)cc2Cl)cc1 returned ALOX15B inhib inactive[11.4 µM] and ALOX12 inhib inactive.
For CCCCc1nc2c(c3c1C[C@H](C)OC3)CN(C(=O)COC)CC2 the results were ALOX12 inhib inactive[11.4 µM].
Screening CC1=C/C(=C(/c2ccc(O)c(C)c2)c2ccccc2C(=O)O)C=CC1=O returned ALOX15B inhib inactive[11.4 µM] and ALOX12 inhib inactive[11.4 µM].
For CC(=O)[C@@H]1CC[C@@H]2[C@@H]3CC=C4C[C@H](OS(=O)(=O)O)CC[C@@]4(C)[C@H]3CC[C@]21C the results were ALOX15B inhib inactive and ALOX12 inhib inactive.
CCc1ccc(N2CSC3=C(C#N)C(c4cccs4)CC(=O)N3C2)cc1 (stereo not given) was read as ALOX15B inhib 20µM and ALOX12 inhib inconclusive.
Cc1cccc(NS(=O)(=O)c2ccc(Cl)c(C(=O)O)c2)c1 was read as ALOX12 inhib inactive.
`Cc1c(Cl)cccc1NC(=S)NCC(C)C` gave ALOX12 inhib inactive.
COc1ccc(OC)c(NC(=O)Nc2ccccc2C)c1 was read as ALOX15B inhib inactive and ALOX12 inhib inactive.
`Cc1oc2c(c1C(=O)c1ccc(Cl)cc1)C(=O)C(=O)c1ccccc1-2` gave ALOX15B inhib inconclusive and ALOX12 inhib inactive.
S=C(NCCSCc1ccc(Cl)cc1Cl)Nc1ccccc1 was read as ALOX15B inhib inconclusive and ALOX12 inhib 25µM.
`Cc1ccc(-c2cc(-c3ccc(Cl)cc3)c(C#N)c(N)n2)o1` gave ALOX15B inhib 6.3µM and ALOX12 inhib 11µM.
CCCCCCCCCCCCCCCCCCOC[C@@H](COP(=O)([O-])OCC[N+](C)(C)C)OC was read as ALOX15B inhib inactive and ALOX12 inhib inactive.
`CCOc1ccccc1N1CCN(c2nc3ccccc3nc2C(C#N)C(=O)OC)CC1` (stereo not given) gave ALOX15B inhib inactive and ALOX12 inhib inactive.
`CC1CCCC2(C1)NC(=S)c1c(sc3c1CCCC3)N2` (stereo not given) gave ALOX15B inhib 13µM and ALOX12 inhib inactive.
CN1c2cccc3cccc(c23)N(C)C1(C)C was read as ALOX15B inhib 16µM and ALOX12 inhib inactive.
`O=C(O)/C=C\c1ccc(O)c(O)c1` gave ALOX15B inhib inactive and ALOX12 inhib inactive.
For O=C1CCCC2=C1C(c1ccc(Br)cc1)c1c([nH]c(=S)[nH]c1=O)N2 (stereo not given) the results were ALOX15B inhib 32µM and ALOX12 inhib inconclusive.
C=CC(C)n1c(Br)nc2c1c(=O)[nH]c(=O)n2C (stereo not given) was read as ALOX15B inhib inactive and ALOX12 inhib inactive.
`CC(=O)Nc1ccc(N2CCN(C(C)=O)CC2)cc1` gave ALOX15B inhib inactive and ALOX12 inhib inactive.
`COc1ccccc1-n1c(SCC(=O)Nc2cccc3ccccc23)nc(O)cc1=O` gave ALOX15B inhib inactive and ALOX12 inhib inactive.

Assay outcomes deposited in PubChem BioAssay by National Center for Advancing Translational Sciences (NCATS).
